In the library only some 2.3% were active in any assay of this set; here they are far more common.
M1 PAM: human M1 muscarinic receptor positive allosteric modulators, primary screen, CHO-K1 cells, Fluo-8 calcium fluorescence, 1536-well. Muscarinic acetylcholine receptor M1 (Homo sapiens), P11229. CHO-K1 hM1, ACh EC20; 0% = ACh EC20, 100% = maximal ACh. hit rate 0.088% among 360,000. AID 588819, 2011. activation, % at 3 µM; in the data active means activation above about 19%, passing the limit was not always enough
Target sequence (P11229 whole entry, looked up): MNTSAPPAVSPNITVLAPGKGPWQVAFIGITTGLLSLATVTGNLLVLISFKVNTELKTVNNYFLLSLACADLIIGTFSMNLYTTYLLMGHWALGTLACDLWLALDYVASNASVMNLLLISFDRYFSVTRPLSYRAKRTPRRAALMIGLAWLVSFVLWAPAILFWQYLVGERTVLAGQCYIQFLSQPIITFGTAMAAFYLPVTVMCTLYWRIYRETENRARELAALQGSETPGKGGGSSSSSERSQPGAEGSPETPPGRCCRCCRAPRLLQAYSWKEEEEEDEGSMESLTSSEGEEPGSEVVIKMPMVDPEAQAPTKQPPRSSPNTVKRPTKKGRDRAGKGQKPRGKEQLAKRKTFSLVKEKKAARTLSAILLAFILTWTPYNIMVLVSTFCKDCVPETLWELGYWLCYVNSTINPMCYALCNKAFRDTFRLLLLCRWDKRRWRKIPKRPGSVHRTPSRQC
M1 ag parental: counter-screen for M1 agonists: effect in parental CHO-K1 cells. Fluo-8 calcium fluorescence; scaled to maximal ATP response, vehicle zero. activation, % at 3 µM. hit rate 0.48% among 360,000. AID 602248, 2012; in the data active means activation above about 15%;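 further: untransfected CHO-K1 host cells lacking M1 receptor as counterscreen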
CHRM1 antagonist: human M1 muscarinic receptor antagonists, primary screen, CHO-K1 cells, Fluo-8 calcium fluorescence, 1536-well; CHO-K1 hM1, ACh EC80 antagonist; inhibition, % at 3 µM; AID 588852, 2011; Muscarinic acetylcholine receptor M1 (Homo sapiens), P11229; hit rate 1.3% among 360,000;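 active means percent inhibition above its own plate's cutoff, namely the mean of that plate's compound wells plus 3 SD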;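 further: peak over basal fluorescence ratio during 140 s after agonist addition; 0% = ACh EC80 plus DMSO and 100% = DMSO alone without agonist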
CHO-K1 Ca antag: counter-screen for M1 antagonists: effect in parental CHO-K1 cells; ATP-induced calcium, Fluo-8 fluorescence; hit rate 0.6% among 360,000; inhibition, % at 3 µM; AID 602250;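 active means inhibition above a per-plate cutoff, the plate's mean sample inhibition plus 3 SD, cut at about 24% in these data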;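 further: 0% = DMSO plus EC80 ATP and 100% = DMSO alone without ATP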
CHRM1 agonist: human M1 muscarinic receptor agonists, primary screen, Fluo-8 calcium fluorescence, CHO-K1 cells, HTS | Muscarinic acetylcholine receptor M1 (Homo sapiens), P11229 | activation, % at 3 µM | CHO-K1 hM1, agonist mode; 0% DMSO, 100% acetylcholine EC100 | AID 588814, 2011 | hit rate 0.33% among 360,000;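 active means activation above the run's mean compound activation plus 3 SD, cut at about 16% in these data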;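 further: peak over basal fluorescence ratio within a 140 s kinetic read after compound addition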
CHO-K1 Ca PAM: nonselective calcium activators in parental CHO-K1 cells, primary screen, counter-screen for M1 PAM project, cell-based, Fluo-8 calcium fluorescence, full deck, 1536-well. ATP EC20; 0% at ATP EC20, 100% at ATP max. hit rate 0.02% among 360,000. activation, % at 3 µM;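 active means activation above the run cutoff, the mean activation of all test compounds plus 3 SD, cut at about 40% in these data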;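 further: peak over basal fluorescence ratio in a 140 s read after ATP addition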
* = called active by the depositor.

SMILES	M1 PAM	M1 ag parental	CHRM1 antagonist	CHO-K1 Ca antag	CHRM1 agonist	CHO-K1 Ca PAM
CCCC(=O)N(C)C1=Nc2ccc(Cl)cc2C(c2ccccc2)=[N+]([O-])C1	-2	1	3	-12	-7	-11
COc1ccc(C(=O)C2CCCN(C3CSCCSC3)C2)cc1OC (stereo not given)	-26	1	97*	-16	-7	22
CC(C)(C)C(=O)OC[N+](C)(C)CCOC(=O)C(O)(c1ccccc1)C1CCCC1 (stereo not given)	-25	1	98*	-16	-7	24
CC(C)[N+](C)(CCC(C(N)=O)(c1ccccc1)c1ccccc1)C(C)C	-26	1	99*	7	-8	8
C[n+]1c(-c2ccccc2)cc(-c2ccc(Cl)cc2)cc1-c1ccccc1	10	-1	-12	16	-14	-14
Cc1ccc(-c2cc(-c3ccccc3)cc(-c3ccccc3)[n+]2-c2ccccc2)cc1	-33	13	78*	30*	-2	-17
CC(=O)O[C@@H]1CC[C@]2(C)C3CC[C@]4(C)C(=O)[C@H](O)CC4C3[C@@H](OC(C)=O)C[C@H]2C1 (stereo not given in full)	4	2	-16	-16	-4	24
C=C(C)[C@@]12OC3(c4ccccc4)O[C@@H]1C1[C@@H]4O[C@]4(CO)[C@@H](O)[C@]4(O)C(=O)C(C)=C[C@H]4[C@@]1(O3)[C@H](C)[C@H]2OC(=O)/C=C/C=C/c1ccccc1 (stereo not given in full)	-32	1	43*	-1	-7	-19
CS(=O)(=O)NNP(=O)(NNS(C)(=O)=O)NC(=O)c1ccccc1	10	0	-12	-18	0	7
Cc1nc2cc(-c3ccc(Cl)cc3)nn2c(C)c1CCC(=O)N1CCC2(CC1)OCCO2	4	0	-2	-8	-4	5
O=C(c1ccc(Cl)cc1)C1CCCN(Cc2cccc3cnccc23)C1 (stereo not given)	-23	8	70*	-8	-3	16
CCOC(=O)CNC(=O)N1Cc2cc(N3CCOCC3)ccc2-n2nncc2C1	0	1	7	8	-3	7
COc1cc(C(C)=O)ccc1OC(=O)N(C)c1ccccc1	17	2	-15	-6	5	8
COC(=O)[C@@H]1[C@@H](C(=O)OC)C2(c3ccccc3-c3ccccc32)N(c2ccc(Cl)cc2)N1C#N	-2	0	-12	26*	-4	5
Nc1c(C(=O)NCCN2CCOCC2)c2nc3ccccc3nc2n1Cc1ccccc1	6	16*	-8	-2	-2	23
CCOc1cccc(=NC2CCCCC2)c2c(C)n(C)c(C)c12	5	2	-5	-20	-5	21
O=C1CN=C(c2ccc(Cl)cc2)c2oc3ccccc3c2N1	9	0	-14	5	18*	-1
COC(=O)C1=C(c2ccc(S(C)(=O)=O)cc2)C[C@@H]2CC[C@H]1N2C(=O)N1CCC(C)CC1	11	0	-3	-10	-5	16
C[C@]12C[C@H](O)[C@@H](O)CC1=CCC1C2CC[C@@]2(C)C1CC[C@@H]2O (stereo not given in full)	-2	0	3	-4	6	3
CC1CCN(C(=O)C(C)Cl)CC1 (stereo not given)	0	16*	0	9	-5	11
C[C@]12CCC3C(CC[C@H]4C[C@@H](O)CC[C@]34C)C1CC[C@@H]2N (stereo not given in full)	4	19*	-5	11	-6	25
CC(CN1CCOCC1)C(C#N)(c1ccccc1)c1ccccc1 (stereo not given)	-22	1	6	-28	-7	20
CCCCn1c(O)c(C(=O)/C=C/c2c[nH]c3ccccc23)c(=O)[nH]c1=O	1	2	0	13	12	-18
Cc1cccc(CNCCc2c[nH]c3ccccc23)c1	4	23*	3	-6	-1	20
Cc1c(C)c2ccc(OCC(=O)N3C[C@H]4C[C@@H](C3)c3cccc(=O)n3C4)c(C)c2oc1=O	3	1	-4	2	-12	9
Cc1nc(SCc2c(Cl)cccc2Cl)nc(OC(=O)N(C)C)c1C	8	1	-2	-9	5	15
